TMEM16A act: TMEM16A chloride channel activators or potentiators, primary screen, cell-based, HTS; Anoctamin-1 (Mus musculus), Q8BHY3; HEK293 TMEM16A/YFP-H148Q/I152L, iodide quench fluorescence; active compounds read low; B-score at 10 µM; actives 0.3% (n = 340,000);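 active = fluorescence-ratio B-score plate-corrected deviation score at least 3 library SD below zero, with starting fluorescence score within 5 deviations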;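 also: channel opened by trigger with iodide after compound preincubation; score built on the fluorescence ratio of max minus min over baseline; more negative score means more quench and so TMEM16A activation or potentiation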
CHT PAM: CHT positive allosteric modulators, primary screen, cell-based, membrane potential dye, choline EC20 | High affinity choline transporter 1 (Homo sapiens), Q9GZV3 | AID 488977, 2010 | actives 0.49% (n = 310,000) | B-score at 10 µM | CHT-expressing cells; active compounds read high; LV-AA mutant CHT in HEK293 cells;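 active = initial fluorescence not abnormally high and integrated response B-score, plate-corrected, over 3 SD above library mean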
Target sequence (Q9GZV3 whole entry, looked up): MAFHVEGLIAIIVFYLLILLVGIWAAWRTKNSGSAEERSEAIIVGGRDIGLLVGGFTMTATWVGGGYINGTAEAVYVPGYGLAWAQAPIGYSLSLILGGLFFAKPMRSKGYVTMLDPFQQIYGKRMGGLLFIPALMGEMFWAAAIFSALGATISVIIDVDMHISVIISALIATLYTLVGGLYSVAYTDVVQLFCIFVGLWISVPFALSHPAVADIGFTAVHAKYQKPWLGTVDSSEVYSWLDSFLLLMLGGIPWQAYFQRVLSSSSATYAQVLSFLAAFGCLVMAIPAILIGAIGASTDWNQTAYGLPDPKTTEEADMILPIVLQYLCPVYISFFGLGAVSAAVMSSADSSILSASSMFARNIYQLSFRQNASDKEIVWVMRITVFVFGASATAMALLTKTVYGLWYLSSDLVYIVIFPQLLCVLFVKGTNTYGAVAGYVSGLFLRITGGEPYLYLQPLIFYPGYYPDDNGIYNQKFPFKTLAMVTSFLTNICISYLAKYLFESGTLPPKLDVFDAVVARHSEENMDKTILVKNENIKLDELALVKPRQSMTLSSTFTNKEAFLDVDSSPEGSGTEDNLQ
TMEM16A inh: TMEM16A chloride channel inhibitors, primary screen, cell-based, HTS; HEK293 TMEM16A/YFP iodide influx fluorescence, ionomycin; AID 588511, 2011; actives 1.2% (n = 310,000); normalized B-score (activity score, 25-100; higher = stronger inhibition) at 10 µM;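 active = ratio plate-corrected score three or more library SD toward inhibition, starting fluorescence score within five deviations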;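 also: score derived from kinetic fluorescence span divided by baseline fluorescence per well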
CHT block: inhibitors of human choline transporter CHT; High affinity choline transporter 1 (Homo sapiens), Q9GZV3; CHT-expressing cells, membrane potential dye, choline response; active compounds read low; B-score at 10 µM; actives 0.86% (n = 310,000);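 active = B-score over 3 SD under the library average, and starting fluorescence ratio not unusually high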;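 also: choline stimulus applied at its EC90 after an EC20 pre-addition; B-score computed on integrated fluorescence ratio after choline addition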
CHT block conf: CHT inhibitors, confirmation, cell-based, membrane potential dye, duplicate. shares compounds with CHT block. CHT-expressing cells, choline membrane potential dye; LV-to-AA substituted CHT, HEK293 cells. CHT activity remaining % of control (active compounds read low), % at 10 µM. actives 70% (n = 2,400). AID 493221, 2011;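 active = choline transporter activity left, mean of duplicates at 10 µM, below buffer-only control mean minus 3 SD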;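 also: depolarization triggered by choline at its EC90 following an EC20 pre-addition; 0% = hemicholinium-3 full block and 100% = buffer-only control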
HEK293 CHT ctr: membrane potential effects in parental HEK293, counter-screen for CHT inhibitor project, cell-based, membrane potential dye | actives 4% (n = 2,400) | shares compounds with CHT block | choline response; active = decrease or increase beyond buffer ±3SD | membrane potential ratio readout (active if shifted either direction beyond buffer ±3SD; no single direction) at 10 µM;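 also: parental cells lack the transporter so any hit is non-specific; ratio is peak minus trough fluorescence over baseline after EC90 choline challenge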
* marks the source's active call; other numbers are inactive results; i = inactive; . = no result given. In the library only some 2.4% were active in any assay of this set; here they are far more common.

SMILES	TMEM16A act	CHT PAM	TMEM16A inh	CHT block	CHT block conf	HEK293 CHT ctr
CC(=O)/C(C#N)=C1\NC(=O)C(Cc2ccc(C)c(Cl)c2)S1 (stereo not given)	i	i	i	-7*	i	i
CC(NC(=O)c1cccc(S(=O)(=O)N2CCN(C)CC2)c1)C1CC2CCC1C2 (stereo not given)	i	i	i	-5.4*	23%*	i
CCOc1ccccc1C(=O)NC(C)c1ccc2c(c1)OCO2 (stereo not given)	i	i	i	-6.4*	46%*	i
CCN1CCN(CC(=O)Nc2ccc(S(=O)(=O)N3C(C)CCCC3C)cc2)CC1 (stereo not given)	i	i	i	-5.8*	25%*	i
COC(=O)C1(CC2CC(c3cccc(Br)c3)=NO2)CCN(C(=O)OC(C)(C)C)CC1 (stereo not given)	i	i	i	-5*	i	i
CCCCn1nc(C(=O)Nc2ccc(-n3cnnn3)cc2)c2ccccc2c1=O	i	.	.	.	.	.
COc1ccccc1C(=O)O/N=C(\c1ccccc1)c1ccncc1	i	i	i	i	.	.
COc1ccc(C(CCN2CCCC(C)C2)c2c(OC)cc(OC)c3c(-c4ccccc4)cc(=O)oc23)cc1 (stereo not given)	i	i	i	-5.7*	50%*	i
CC(=O)Nc1sc(/C(C#N)=C\c2cccc(Cl)c2)nc1-c1ccc(C)cc1	i	i	i	i	.	.
c1coc(Cn2c(-c3ccco3)nc3ccccc32)c1	i	i	i	-8*	i	-11*
C#CCOC(=O)Nc1cccn(Cc2c(Cl)cccc2Cl)c1=O	i	i	i	-5.1*	i	i
CCOc1ccccc1NC(=O)C(OC(=O)c1ccc(CC)cc1)c1ccccc1 (stereo not given)	i	i	i	i	.	.
O=C(NCC1COc2ccccc2O1)c1cccc(S(=O)(=O)N2CCN(c3ccccc3)CC2)c1 (stereo not given)	i	.	.	.	.	.
O=C(ONC1=NCCCCC1)c1ccc(Cl)cc1	i	i	i	i	.	.
Cc1ccc2c(c1)N(S(=O)(=O)c1ccc(CN3C(=O)c4cccnc4C3=O)s1)CCO2	i	i	i	-5.2*	69%*	i
Cc1ccc(CNC(=O)c2ccccc2NS(C)(=O)=O)cc1	i	i	i	i	.	.
COCc1cc(=O)n2[nH]cc(-c3ccccc3)c2n1	i	i	i	i	.	.
Cc1ccc(Nc2c3c(nc4ncnn24)CC(C)CC3)cc1 (stereo not given)	i	i	i	-5.8*	i	i
COC(=O)c1cc(NC(=O)c2c(F)c(F)c(F)c(F)c2F)cc(C(=O)OC)c1	i	i	i	i	.	.
CN1C[C@@H]2C(c3ccc(C(F)(F)F)cc3)C3(c4cccnc4)CC2(C3)[C@H]1c1ccccc1 (stereo not given in full)	i	i	i	-5.2*	70%*	i
COC(=O)CSc1nc(-c2ccc(C)cc2)c2c(c1C#N)CCCC2	i	i	i	i	.	.
COCCN(Cc1ccco1)C(=O)C1CCCN(c2ncnc3c2nc2n3CCCCC2)C1 (stereo not given)	i	i	i	i	.	.
O=C1C(Cl)=C(NS(=O)(=O)c2ccc([N+](=O)[O-])cc2)C(=O)c2ccccc21	i	i	i	-5.8*	49%*	2.3*
COc1cccc(NC(=S)N(Cc2ccc(C(=O)O)cc2)Cc2ccc(OC)c(OC)c2)c1	i	i	i	-6.4*	51%*	i
CN1CCc2c(n(CC(O)CNCc3ccccc3)c3ccccc23)C1=O (stereo not given)	i	i	i	i	.	.
SMILES	TMEM16A act	CHT PAM	TMEM16A inh	CHT block	CHT block conf	HEK293 CHT ctr
Cc1ccc(Sc2ncccc2NC(=O)c2ccccc2Cl)cc1	i	i	i	-5*	i	i
CC(CN1CCN(C)CC1)OC(=O)c1ccccc1Cl (stereo not given)	i	i	i	-8.3*	12%*	i
Cc1ccc(-c2nnc(OCC3CCCO3)c3ccccc23)cc1 (stereo not given)	i	i	i	-5.5*	45%*	i
COc1ccc(Cn2cnc3c([N+](=O)[O-])c(C)c(C)cc32)cc1	i	i	i	-9.4*	34%*	i
Cc1ccc(C(C(=O)NC(C)(C)C)N(C(=O)CCC(=O)Nc2ccccn2)c2ccccc2F)cc1 (stereo not given)	i	i	i	i	.	.
CCN(CC(=O)NCc1cccs1)S(=O)(=O)c1ccccc1Cl	i	i	i	i	.	.
C=CCOc1c(Br)cc(CNc2ccc(NC(=O)C(C)C)c(OC)c2)cc1OC	i	i	i	i	.	.
O=C(Nc1ccccc1OC(F)F)c1cccc(S(=O)(=O)N2CCCC2)c1	i	i	i	-5.1*	56%*	i
Cn1ccnc1SCC(=O)N1CCN(S(=O)(=O)c2ccccc2)CC1	i	i	i	-5*	i	i
Cc1ccc(-n2c(C)cc(C3=NNC(=NC4CC4)SC3)c2C)cc1C	i	i	i	-6.3*	i	i
CC(Oc1ccc(-c2nccc(-c3ccccn3)n2)cc1)C(=O)NN (stereo not given)	i	i	i	i	.	.
CC(C)c1nc(C(=O)N2CCCC(N3CCN(c4cccc(Cl)c4)CC3)C2)cs1 (stereo not given)	i	i	i	-12*	2.6%*	i
CCOC(=O)C1=C(CC)OC(N)=C(C#N)C1c1ccc(OC)c(OC)c1OC (stereo not given)	i	i	i	i	.	.
O=C(O/N=C(/c1ccccc1)c1ccncc1)c1ccc(F)cc1	i	i	i	-9.7*	i	i
COc1ccc(OCc2cccc(C(=O)Nn3cc([N+](=O)[O-])cn3)c2)cc1	i	i	i	-7.1*	69%*	i
CC(C)NCC(O)c1ccc(O)c(O)c1 (stereo not given)	i	i	i	-6.4*	30%*	i
CC(=O)NCCC(=O)Nc1nc2ccc(Oc3ccccc3)cc2s1	i	i	i	i	.	.

Source: PubChem BioAssay
